Results reported in PubChem BioAssay (Tox21).
Where “and” joins values, the source holds several entries; their conditions need not be identical. Identical values can stand only once. Records with an inconclusive call do not appear. Entries that show only a call come without a potency. More than one record can exist for a structure, and the calls need not agree. Calls of active or inactive are those of the source. Unless noted, the call rests on the fitted dose curve; in most records, active means well fitted curve in the direction sought with a large enough effect in the repeat runs; inconclusive means weak or mixed curves; inactive means no such curve, though single readings can be large; an effect the other way counts as inactive or inconclusive.

Legend:
[1] = target: Progesterone receptor (Homo sapiens) (UniProt P06401); assay: qHTS assay to identify small molecule agonists of the progesterone receptor (PR) signaling pathway (AID 1346784; calls by dose curve; further: nearly all actives have a fitted effect of over 30% in size)
Summary of the method: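 Cells (PR-UAS-bla HEK 293T, GripTite) were plated in assay medium containing 2% charcoal-stripped FBS and incubated 6 hr. Test compounds in DMSO were added for 16 hr at 37C. FRET substrate was then loaded for 2 hr at room temperature before fluorescence reading.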

[2] = target: Progesterone receptor (Homo sapiens) (UniProt P06401); assay: qHTS assay to identify small molecule antagonists of the progesterone receptor (PR) signaling pathway (AID 1346795; active means well fitted inhibition curve with a large enough effect in the signal ratio in the repeat runs, not every such curve was filed as active; the % refers to the signal ratio)
Summary of the method: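 Antagonist mode: compounds tested against 1 nM (final) promegestone stimulation in HEK293T cells expressing PR-UAS-bla reporter, 16 hr at 37C, 5% CO2; beta-lactamase activity detected via B/G FRET substrate after 2 hr at room temperature.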

[3] = qHTS assay to identify small molecule antagonists of the progesterone receptor (PR) signaling pathway - cell viability counter screen (AID 1346798); further: series mostly up to about 92 µM; nearly all actives have a fitted effect of over 50% in size
Summary of the method: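 Counter screen for cytotoxicity: viability of PR-UAS-bla HEK293T cells was measured with CellTiter-Glo luminescence following 16 hr compound exposure in the presence of R5020.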

[4] = qHTS assay to identify small molecule agonists of the progesterone receptor (PR) signaling pathway - cell viability counter screen (AID 1346799; calls by dose curve; further: nearly all actives have a fitted effect of over 45% in size)
Summary of the method: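 Cells (PR-UAS-bla HEK293T) are plated at 3,000/well in 2% charcoal-stripped FBS medium, rested 6 hr, dosed and incubated 16 hr at 37C. CellTiter-Glo is then added and luminescence measured after 30 min at room temperature.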

[5] = qHTS assay to identify small molecule antagonists of the TGF-beta/Smad signaling pathway - cell viability counter screen (AID 1346824); further: nearly all actives have a fitted effect of over 50% in size
Summary of the method: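 Cytotoxicity counter-screen run in the same wells as the beta-lactamase Smad reporter read: CellTiter-Glo luminescence after 30 min at room temperature. HEK 293T SBE-bla cells had 5 hr compound exposure at 37 C with TGF-beta1 (0.25 ng/mL stock).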

[6] = qHTS assay to identify small molecule agonists of the TGF-beta/Smad signaling pathway - cell viability counter screen (AID 1346829); further: top concentration of the series differs between compounds; nearly all actives have a fitted effect of over 45% in size
Summary of the method: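 Same-well cytotoxicity: CellTiter-Glo added after the 2 hr room-temperature beta-lactamase substrate step, luminescence measured 30 min later; cells had 5 hr of compound at 37 C.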

[7] = qHTS assay to identify small molecule agonists of the TGF-beta/Smad signaling pathway (AID 1346859; active means well fitted activation curve with a large enough effect in the signal ratio in the repeat runs, not every such curve was filed as active; the % refers to the signal ratio; further: series mostly up to about 77 µM)
Summary of the method: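 Reporter line: HEK 293T with stably integrated SBE-controlled beta-lactamase. Compound exposure lasts 5 hr at 37 C and 5% CO2; substrate loading follows for 2 hr at room temperature, with emission read at 460 and 530 nm.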

[8] = target: Thyrotropin-releasing hormone receptor (Homo sapiens) (UniProt P34981); assay: qHTS assay to identify small molecule antagonists of the thyrotropin-releasing hormone receptor (TRHR) signaling pathway (AID 1346877; active means well fitted inhibition curve with a large enough effect in the repeat runs, not every such curve was filed as active; further: series mostly up to about 51 µM)
Summary of the method: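 Cells (TRHR-HEK293) are plated and kept 18 h at 37 °C/5% CO2. A calcium-sensitive dye is added for 2 h, compound follows for 5 min at room temperature, and TRH is then given at 1 nM final.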

[9] = target: Thyrotropin-releasing hormone receptor (Homo sapiens) (UniProt P34981); assay: qHTS assay to identify small molecule agonists of the thyrotropin-releasing hormone receptor (TRHR) signaling pathway (AID 1346891; calls by dose curve;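 further: HEK293 cells expressing TRHR with calcium dye readout; series mostly up to about 58 µM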)
Summary of the method: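 Cells: TRHR-Hek293, seeded and incubated 18 h. Dye loading: 2 h at 37 °C. Compound added from DMSO stock by pin tool. Read-out: kinetic calcium fluorescence over 3 min.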

[10] = Human pregnane X receptor (PXR) small molecule agonists, qHTS cell viability counter screen (AID 1346977); further: nearly all actives have a fitted effect of over 50% in size; further: potency means the concentration at half of the fitted maximal effect
Summary of the method: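 Cytotoxicity counter screen run in the same wells as the PXR luciferase assay, using PXR-Luc HepG2 cells in charcoal-stripped serum medium. Viability: CellTiter-Fluor fluorescence after 24hr compound treatment.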

[11] = Caspase-3/7 induction in HepG2 cells by small molecules, qHTS assay (AID 1346978); further: nearly all actives have a fitted effect of over 15% in size; further: potency means the concentration at half of the fitted maximal effect
Summary of the method: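 Caspase-3/7 induction was measured by Caspase-Glo 3/7 luminescence (30 min, room temperature) after a 17 hr compound exposure of wild-type HepG2 cells seeded at 2,000 per well and pre-incubated 5 hr.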

[12] = Caspase-3/7 induction in CHO-K1 cells by small molecules, qHTS cell viability counter screen (AID 1346979); further: nearly all actives have a fitted effect of over 35% in size; further: potency means the concentration at half of the fitted maximal effect
Summary of the method: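 Cytotoxicity counter screen run in parallel with the caspase-3/7 assay: CHO-K1 cells, 16hr compound treatment at 37C, then CellTiter-Fluor for 1hr before fluorescence reading.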

[13] = Caspase-3/7 induction in CHO-K1 cells by small molecules, qHTS assay (AID 1346980); further: nearly all actives have a fitted effect of over 15% in size
Summary of the method: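 Luminescent Caspase-Glo 3/7 read (30min, room temperature) quantified apoptosis induction. Cells were wild-type CHO-K1, treated with compound for 17hr at 37 C and 5% CO2.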

[14] = Caspase-3/7 induction in HepG2 cells by small molecules, qHTS cell viability counter screen (AID 1346981); further: nearly all actives have a fitted effect of over 30% in size; further: potency means the concentration at half of the fitted maximal effect
Summary of the method: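 Steps: seed 2,000 HepG2 cells per well; incubate 5 hr at 37 C; pin-add compounds in DMSO; incubate 16 hr; add CellTiter-Fluor; after 1 hr at 37 C and 5% CO2, read fluorescence.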

[15] = target: Nuclear receptor subfamily 1 group I member 2 (Rattus norvegicus) (UniProt Q9R1A7); assay: Rat pregnane X receptor (rPXR) activation by small molecules, qHTS assay (AID 1346983); conditions: rPXR luciferase reporter cells, One-Glo luminescence, 24 h; stronger effect = higher value; further: nearly all actives have a fitted effect of over 20% in size
Summary of the method: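 Luminescent readout (One-Glo luciferase, 30 min room temperature) followed 24 hr compound treatment at 37 C of rPXR cells plated 2,000 per well and preincubated 5hr; qHTS format with compounds delivered in DMSO.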

[16] = target: Cytochrome P450 2D6 (Homo sapiens) (UniProt P10635); assay: Cytochrome P450 Family 2 Subfamily D Member 6 (CYP2D6) small molecule antagonists: luciferase reporter qHTS assay (AID 1671196); further: nearly all actives have a fitted effect of over 50% in size; further: potency means the concentration at half of the fitted maximal effect
Summary of the method: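 P450-Glo format: CYP2D6 converts a proluciferin substrate to luciferin in an NADPH-driven reaction lasting 1 h at room temperature. Light output, proportional to CYP2D6 activity, reflects interference by test chemicals.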

[17] = target: Cytochrome P450 2C19 (Homo sapiens) (UniProt P33261); assay: Cytochrome P450 Family 2 Subfamily C Member 19 (CYP2C19) small molecule antagonists: luciferase reporter qHTS assay (AID 1671197); further: nearly all actives have a fitted effect of over 65% in size; further: potency means the concentration at half of the fitted maximal effect
Summary of the method: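 Quantitative high-throughput screen of the Tox21 library using CYP2C19 with proluciferin substrate. Reaction: NADPH regeneration, 37C, 1 h, after 10 min compound preincubation at room temperature. Readout: luminescence.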

[18] = target: Nuclear receptor subfamily 1 group I member 2 (Homo sapiens) (UniProt O75469); assay: Human pregnane X receptor (PXR) small molecule agonists, qHTS assay (AID 1346982); further: nearly all actives have a fitted effect of over 35% in size; further: potency means the concentration at half of the fitted maximal effect
Summary of the method: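 Agonist mode qHTS: PXR-Luc HepG2 cells plated 5 hr before DMSO-dissolved compounds were pinned in, cultured 24 hr at 37 C, 5% CO2; ONE-Glo luminescence readout.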

[19] = target: Nuclear receptor subfamily 1 group I member 2 (Homo sapiens) (UniProt O75469); assay: CYP3A4 induction through human pregnane X receptor (PXR) by small molecules, qHTS assay (AID 1346984); further: nearly all actives have a fitted effect of over 40% in size
Summary of the method: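 Steps: seed DPX-2 cells, 5 hr at 37C; pin-transfer compounds; 24 hr at 37C; add Luciferin-IPA (3uM final), 3 hr at 37C; add One-Glo, 30 min RT; read luminescence.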

[20] = target: Nuclear receptor subfamily 1 group I member 2 (Homo sapiens) (UniProt O75469); assay: Human pregnane X receptor (PXR) activation by small molecules, qHTS assay (AID 1346985); further: nearly all actives have a fitted effect of over 40% in size; further: potency means the concentration at half of the fitted maximal effect
Summary of the method: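 DPX-2 cells (HepG2 co-transfected with a PXR response element and a CYP3A4-promoter luciferase construct) were seeded at 2,000 per well, rested 5 hr at 37C, then exposed to DMSO-dissolved compounds for 24 hr. Activation was read as luciferase luminescence.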

Sequence of Thyrotropin-releasing hormone receptor (Homo sapiens) (P34981 whole entry, looked up): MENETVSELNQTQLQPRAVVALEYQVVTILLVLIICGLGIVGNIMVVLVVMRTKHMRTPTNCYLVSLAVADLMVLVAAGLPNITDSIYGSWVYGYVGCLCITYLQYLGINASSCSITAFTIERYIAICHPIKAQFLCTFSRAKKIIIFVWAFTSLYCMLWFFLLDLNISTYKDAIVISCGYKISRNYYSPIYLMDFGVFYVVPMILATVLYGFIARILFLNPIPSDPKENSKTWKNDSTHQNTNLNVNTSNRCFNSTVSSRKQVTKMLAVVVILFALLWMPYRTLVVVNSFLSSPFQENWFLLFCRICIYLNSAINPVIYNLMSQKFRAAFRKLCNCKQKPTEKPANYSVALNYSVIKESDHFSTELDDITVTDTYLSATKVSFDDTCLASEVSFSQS
Sequence of Cytochrome P450 2C19 (Homo sapiens) (P33261 whole entry, looked up): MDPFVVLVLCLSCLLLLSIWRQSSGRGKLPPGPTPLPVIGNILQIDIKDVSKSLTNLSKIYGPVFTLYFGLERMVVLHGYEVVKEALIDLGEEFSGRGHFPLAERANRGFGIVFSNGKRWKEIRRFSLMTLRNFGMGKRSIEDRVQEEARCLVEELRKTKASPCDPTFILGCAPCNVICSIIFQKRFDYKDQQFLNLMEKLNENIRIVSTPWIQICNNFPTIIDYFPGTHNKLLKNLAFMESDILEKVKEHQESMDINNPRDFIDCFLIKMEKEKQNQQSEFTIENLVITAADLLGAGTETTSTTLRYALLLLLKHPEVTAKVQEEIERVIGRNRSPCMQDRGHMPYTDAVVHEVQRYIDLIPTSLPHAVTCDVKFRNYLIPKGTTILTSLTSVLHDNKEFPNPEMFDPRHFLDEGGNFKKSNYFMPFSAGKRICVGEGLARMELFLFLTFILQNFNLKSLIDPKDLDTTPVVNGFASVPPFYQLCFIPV
Sequence of Nuclear receptor subfamily 1 group I member 2 (Homo sapiens) (O75469 whole entry, looked up): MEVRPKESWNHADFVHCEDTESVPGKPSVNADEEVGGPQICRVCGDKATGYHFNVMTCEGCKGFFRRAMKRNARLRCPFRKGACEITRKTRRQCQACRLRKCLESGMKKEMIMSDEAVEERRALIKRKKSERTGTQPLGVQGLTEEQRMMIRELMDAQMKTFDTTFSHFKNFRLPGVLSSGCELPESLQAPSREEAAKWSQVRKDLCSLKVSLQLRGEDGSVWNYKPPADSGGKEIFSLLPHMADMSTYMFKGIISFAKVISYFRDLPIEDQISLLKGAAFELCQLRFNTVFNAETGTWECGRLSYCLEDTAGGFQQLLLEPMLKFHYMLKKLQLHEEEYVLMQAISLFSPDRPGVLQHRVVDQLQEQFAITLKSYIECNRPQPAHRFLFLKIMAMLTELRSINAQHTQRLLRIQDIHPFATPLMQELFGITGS
Sequence of Cytochrome P450 2D6 (Homo sapiens) (P10635 whole entry, looked up): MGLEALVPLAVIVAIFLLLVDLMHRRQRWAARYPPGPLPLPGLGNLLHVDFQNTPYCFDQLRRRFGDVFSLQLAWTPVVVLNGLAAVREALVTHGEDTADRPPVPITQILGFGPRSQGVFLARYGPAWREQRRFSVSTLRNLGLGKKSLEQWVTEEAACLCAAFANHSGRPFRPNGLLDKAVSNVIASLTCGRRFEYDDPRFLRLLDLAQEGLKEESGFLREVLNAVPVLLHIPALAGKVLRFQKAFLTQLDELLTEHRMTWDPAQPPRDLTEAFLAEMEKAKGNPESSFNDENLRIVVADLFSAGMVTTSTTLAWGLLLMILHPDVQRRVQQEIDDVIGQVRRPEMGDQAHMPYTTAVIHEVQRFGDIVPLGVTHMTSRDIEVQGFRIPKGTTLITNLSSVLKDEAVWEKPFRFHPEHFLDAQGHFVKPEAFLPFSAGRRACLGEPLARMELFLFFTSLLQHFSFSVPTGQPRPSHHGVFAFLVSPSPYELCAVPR
Sequence of Progesterone receptor (Homo sapiens) (P06401 whole entry, looked up): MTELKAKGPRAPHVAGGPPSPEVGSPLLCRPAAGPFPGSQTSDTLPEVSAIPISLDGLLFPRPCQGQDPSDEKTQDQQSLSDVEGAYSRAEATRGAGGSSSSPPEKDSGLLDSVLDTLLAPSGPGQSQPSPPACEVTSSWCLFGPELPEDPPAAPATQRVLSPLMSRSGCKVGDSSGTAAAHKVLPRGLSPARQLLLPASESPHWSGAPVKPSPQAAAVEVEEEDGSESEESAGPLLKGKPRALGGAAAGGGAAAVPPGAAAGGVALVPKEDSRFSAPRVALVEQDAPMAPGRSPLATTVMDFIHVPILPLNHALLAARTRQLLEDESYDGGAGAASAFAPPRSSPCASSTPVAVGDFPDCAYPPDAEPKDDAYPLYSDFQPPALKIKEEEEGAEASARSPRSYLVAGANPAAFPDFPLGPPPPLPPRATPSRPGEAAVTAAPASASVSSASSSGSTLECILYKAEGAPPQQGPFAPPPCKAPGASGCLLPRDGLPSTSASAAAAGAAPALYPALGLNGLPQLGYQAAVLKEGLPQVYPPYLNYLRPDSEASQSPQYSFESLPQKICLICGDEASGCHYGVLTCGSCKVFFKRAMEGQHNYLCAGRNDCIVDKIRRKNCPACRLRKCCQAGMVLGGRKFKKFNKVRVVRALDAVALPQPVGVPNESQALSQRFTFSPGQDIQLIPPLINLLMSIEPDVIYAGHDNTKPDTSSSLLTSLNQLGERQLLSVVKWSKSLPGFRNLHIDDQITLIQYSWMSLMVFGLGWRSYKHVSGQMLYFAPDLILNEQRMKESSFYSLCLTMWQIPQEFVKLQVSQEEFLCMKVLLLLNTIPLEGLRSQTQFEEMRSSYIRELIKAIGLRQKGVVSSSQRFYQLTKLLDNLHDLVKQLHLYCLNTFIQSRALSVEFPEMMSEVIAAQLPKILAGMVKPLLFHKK
Sequence of Nuclear receptor subfamily 1 group I member 2 (Rattus norvegicus) (Q9R1A7 whole entry, looked up): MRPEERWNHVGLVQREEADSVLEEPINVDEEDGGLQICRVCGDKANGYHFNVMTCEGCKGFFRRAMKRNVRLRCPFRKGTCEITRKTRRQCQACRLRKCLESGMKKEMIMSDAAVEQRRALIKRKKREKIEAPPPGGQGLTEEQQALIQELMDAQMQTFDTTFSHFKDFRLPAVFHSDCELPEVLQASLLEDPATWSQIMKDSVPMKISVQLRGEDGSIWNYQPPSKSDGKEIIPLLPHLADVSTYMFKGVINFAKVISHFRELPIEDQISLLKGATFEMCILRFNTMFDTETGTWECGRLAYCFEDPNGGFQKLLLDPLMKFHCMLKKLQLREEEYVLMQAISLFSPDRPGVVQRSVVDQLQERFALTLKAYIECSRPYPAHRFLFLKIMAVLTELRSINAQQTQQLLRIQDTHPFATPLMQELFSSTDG

Structure (SMILES)	Potency [1]	outcome [2]	Potency [3]	Potency [4]	outcome [5]	Potency [6]	outcome [7]	outcome [8]	outcome [9]	Potency [10]	Potency [11]	Potency [12]	outcome [13]	Potency [14]	max activation [15]	Potency [16]	Potency [17]	Potency [18]	outcome [19]	Potency [20]
NC(=O)NC1NC(=O)NC1=O (stereo not given)	inactive	inactive	inactive	inactive	inactive	inactive	inactive	inactive	inactive	inactive	inactive	inactive	inactive	inactive	-1.54% (inactive)	35.2 µM (active) and inactive	inactive	–	–	–
O=C(O)CCCCC(=O)O	inactive	inactive	inactive	inactive	inactive	inactive	inactive	inactive	inactive	inactive	inactive	inactive	inactive	inactive	-1.24% (inactive)	inactive	inactive	inactive	inactive	inactive
O=C1CN(/N=C/c2ccc([N+](=O)[O-])o2)C(=O)N1	inactive	inactive	inactive	inactive	inactive	inactive	inactive	inactive	inactive	27.2 µM (active) and 68.6 µM (active) and 26.6 µM (active)	inactive	60.9 µM (active) and 68.6 µM (active) and 33.5 µM (active)	inactive	48.4 µM (active) and 61.1 µM (active) and 29.8 µM (active)	-5.45% (inactive)	inactive	79.4 µM (active) and inactive	inactive	inactive	inactive
NC(=O)c1ccccc1O	inactive	inactive	inactive	inactive	inactive	inactive	inactive	inactive	inactive	inactive	inactive	inactive	inactive	inactive	-6.5% (inactive)	inactive	inactive	inactive	inactive	inactive
O=C(O)CCCCCCCC(=O)O	inactive	inactive	inactive	inactive	inactive	inactive	inactive	inactive	inactive	inactive	inactive	inactive	inactive	inactive	–	inactive	inactive	inactive	–	–
CCCCOC(=O)CC(CC(=O)OCCCC)(OC(C)=O)C(=O)OCCCC	inactive	inactive	inactive	inactive	inactive	inactive	inactive	inactive	inactive	inactive	inactive	inactive	inactive	inactive	0.822% (inactive)	inactive	2.19 µM (active) and 4.04 µM (active) and 3.56 µM (active)	6.68 µM (active) and 12.3 µM (active) and 13.7 µM (active)	–	25.1 µM (active)
NC(=O)c1cnccn1	inactive	inactive	inactive	inactive	inactive	inactive	inactive	inactive	inactive	inactive	inactive	inactive	inactive	inactive	–	19.7 µM (active) and inactive	inactive	inactive	–	–
Nc1ccc(S(=O)(=O)c2ccc(N)cc2)cc1	inactive	inactive	inactive	inactive	inactive	inactive	inactive	inactive	inactive	inactive	inactive	inactive	inactive	inactive	–	inactive	–	inactive	–	–
CC(O)C(=O)O (stereo not given)	inactive	inactive	inactive	inactive	inactive	inactive	inactive	inactive	inactive	inactive	inactive	inactive	inactive	inactive	-1.38% (inactive)	inactive and 11 µM (active)	inactive and 81.1 µM (active)	inactive	inactive	inactive
CCCCCCCCCCCCCCCC(=O)O	inactive	inactive	inactive	inactive	inactive	inactive	inactive	inactive	inactive	inactive	inactive	inactive	inactive	inactive	–	inactive	80.5 µM (active) and inactive	inactive	inactive	inactive
O=c1cc[nH]c(=S)[nH]1	inactive	inactive	inactive	inactive	inactive	inactive	inactive	inactive	inactive	inactive	30.8 µM (active) and inactive	inactive	inactive	inactive	-8.7% (inactive)	inactive	28.5 µM (active) and inactive	61.5 µM (active) and inactive	inactive	inactive
N=C(N)c1ccc(OCCCCCOc2ccc(C(=N)N)cc2)cc1	inactive	inactive	inactive	inactive	inactive	inactive	inactive	inactive	inactive	inactive	inactive	54.2 µM (active) and inactive	inactive	inactive	–	–	inactive	68.2 µM (active) and 32.8 µM (active) and inactive	–	–
Cc1ccc(S(=O)(=O)NC(=O)NN2CCCCCC2)cc1	inactive	inactive	inactive	inactive	inactive	inactive	inactive	inactive	inactive	inactive	inactive	inactive	inactive	inactive	–	–	–	–	–	–
